Where “and” joins values, the source holds several entries; their conditions need not be identical. Equal values may be shown once. Records with an inconclusive call do not appear. A call without a number means that no potency is given here. Where a structure was tested more than once in an assay, its records may differ in their call. Calls of active or inactive are those of the source. Unless noted, calls follow the shape of the dose curve; as a rule, active = well fitted curve in the direction sought with a large enough effect in the repeat runs; inconclusive = weak or mixed curves; inactive = no such curve, though single readings can be large; an effect the other way counts as inactive or inconclusive.
Assays:
[1] = qHTS assay to identify small molecule antagonists of the glucocorticoid receptor (GR) signaling pathway - cell viability counter screen (AID 720693); also: nearly all actives have a fitted effect of over 55% in size
[2] = qHTS assay for identifying genotoxic compounds that show differential cytotoxicity against isogenic chicken DT40 cell lines with known DNA damage response pathways - wild type cell line (AID 743012); also: nearly all actives have a fitted effect of over 60% in size; also: potency is read from the fitted curve at half-maximal effect
How it was run: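 Parental DNA repair-proficient DT40 cells, 300 per well, were pre-incubated ~0.5 h at 37 C/5% CO2, pin-dosed with compounds in DMSO, then incubated 40 h. Viability was read as CellTiter-Glo luminescence after 30 min at room temperature.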

[3] = qHTS assay for identifying genotoxic compounds that show differential cytotoxicity against isogenic chicken DT40 cell lines with known DNA damage response pathways - Rev3 mutant cell line (AID 743014); also: nearly all actives have a fitted effect of over 55% in size; also: potency is read from the fitted curve at half-maximal effect
[4] = qHTS assay for identifying genotoxic compounds that show differential cytotoxicity against isogenic chicken DT40 cell lines with known DNA damage response pathways - Rad54/Ku70 mutant cell line (AID 743015); also: nearly all actives have a fitted effect of over 60% in size; also: potency is read from the fitted curve at half-maximal effect
[5] = qHTS assay to identify small molecule antagonists of the androgen receptor (AR) signaling pathway - cell viability counter screen (AID 743033; also: nearly all actives have a fitted effect of over 45% in size)
[6] = qHTS assay to identify small molecule antagonists of the androgen receptor (AR) signaling pathway using the MDA cell line - cell viability counter screen (AID 743041; also: nearly all actives have a fitted effect of over 45% in size)
How it was run: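 MDA-kb2 AR-luc cells (MMTV-luciferase, AR/GR responsive) treated with compounds plus R1881 agonist for 16 h at 37C. CellTiter-Fluor added at 15.5 h; fluorescence read after 30 min in the same wells.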

[7] = qHTS assay to identify small molecule antagonists of the thyroid receptor (TR) signaling pathway - cell viability counter screen (AID 743064); also: nearly all actives have a fitted effect of over 50% in size; also: potency is read from the fitted curve at half-maximal effect
How it was run: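 Plate GH3.TRE-Luc cells; incubate 4 h at 37 °C; add compound, then T3 to 1 nM final; incubate 23.5 h; add CellTiter-Fluor; incubate 30 min at 37 °C, 5% CO2; read fluorescence.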

[8] = qHTS assay to identify small molecule antagonists of the thyroid receptor (TR) signaling pathway (AID 743065); also: nearly all actives have a fitted effect of over 55% in size; also: potency is read from the fitted curve at half-maximal effect
How it was run: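 GH3.TRE-Luc rat pituitary cells (two TREs driving luciferase) were dosed with compound, then stimulated with 1 nM T3 (final) for 23.5 h at 37 C. ONE-Glo luminescence was the read-out, with CellTiter-Fluor fluorescence as the cytotoxicity counter-screen.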

[9] = system: thyroid hormone receptor (rat, GH3 cells); assay: qHTS assay to identify small molecule agonists of the thyroid receptor (TR) signaling pathway (AID 743066; calls by dose curve)
[10] = biological target: Estrogen receptor (Homo sapiens) (UniProt P03372); assay: qHTS assay to identify small molecule antagonists of the estrogen receptor alpha (ER-alpha) signaling pathway (AID 743069; active = well fitted curve in the direction sought with a large enough effect in the signal ratio in the repeat runs, not every such curve was filed as active; the % refers to the signal ratio; also: potency is read from the fitted curve at half-maximal effect)
Chain of Estrogen receptor (Homo sapiens) (P03372 whole entry, looked up): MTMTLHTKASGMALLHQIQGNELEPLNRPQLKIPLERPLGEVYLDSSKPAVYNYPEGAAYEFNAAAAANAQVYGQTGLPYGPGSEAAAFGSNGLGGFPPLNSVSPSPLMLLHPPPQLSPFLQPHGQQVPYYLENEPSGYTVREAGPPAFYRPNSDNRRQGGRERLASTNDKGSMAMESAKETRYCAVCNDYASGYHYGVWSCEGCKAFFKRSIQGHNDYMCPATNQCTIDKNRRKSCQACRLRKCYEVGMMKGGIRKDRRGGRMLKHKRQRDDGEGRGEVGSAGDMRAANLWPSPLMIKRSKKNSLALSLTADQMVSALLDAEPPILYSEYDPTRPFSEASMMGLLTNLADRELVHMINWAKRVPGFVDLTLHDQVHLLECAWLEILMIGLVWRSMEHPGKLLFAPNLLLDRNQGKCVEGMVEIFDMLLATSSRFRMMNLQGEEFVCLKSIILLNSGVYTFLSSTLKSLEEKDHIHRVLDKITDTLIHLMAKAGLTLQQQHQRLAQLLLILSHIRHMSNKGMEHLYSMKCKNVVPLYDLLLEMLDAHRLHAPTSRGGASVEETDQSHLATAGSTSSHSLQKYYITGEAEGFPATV
How it was run: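 HEK293 ER-alpha-UAS-bla GripTite cells, held overnight in 2% charcoal-stripped FBS, 5,000 cells/well, preincubated 4 h, then compound plus 17beta-estradiol for 18 h at 37C. Beta-lactamase read by LiveBLAzer B/G FRET substrate, 2 h at room temperature.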

[11] = qHTS assay to identify small molecule antagonists of the estrogen receptor alpha (ER-alpha) signaling pathway - cell viability counter screen (AID 743074; calls by dose curve;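 also: HEK293 cells carrying ER-alpha-UAS-bla reporter stimulated with 17beta-estradiol; nearly all actives have a fitted effect of over 45% in size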)
[12] = biological target: Estrogen receptor (Homo sapiens) (UniProt P03372); assay: qHTS assay to identify small molecule agonists of the estrogen receptor alpha (ER-alpha) signaling pathway (AID 743075; calls by dose curve)
[13] = biological target: Estrogen receptor (Homo sapiens) (UniProt P03372); assay: qHTS assay to identify small molecule agonists of the estrogen receptor alpha (ER-alpha) signaling pathway using the BG1 cell line (AID 743079); also: nearly all actives have a fitted effect of over 20% in size
[14] = qHTS assay to identify small molecule antagonists of the estrogen receptor alpha (ER-alpha) signaling pathway using the BG1 cell line (AID 743080; calls by dose curve;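 also: BG1 cells stimulated with 17beta-estradiol alongside compound; nearly all actives have a fitted effect of over 25% in size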; also: potency is read from the fitted curve at half-maximal effect)
How it was run: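 BG1-Luc-4E2 cells (endogenous full-length ER-alpha, 4xERE luciferase) hormone-starved 5 days in charcoal-stripped FBS, plated 4,000/well for 24 h, then compound plus 17beta-estradiol for 21.5 h at 37 C; ONE-Glo luminescence read.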

[15] = qHTS assay to identify small molecule antagonists of the estrogen receptor alpha (ER-alpha) signaling pathway using the BG1 cell line - cell viability counter screen (AID 743081);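 also: compound given together with 17beta-estradiol as the ER stimulus; series mostly up to about 70 µM; nearly all actives have a fitted effect of over 45% in size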
Aromatase (Homo sapiens) = Aromatase (Homo sapiens) (UniProt P11511); assay: qHTS assay to identify aromatase inhibitors (AID 743083); also: series mostly up to about 70 µM; nearly all actives have a fitted effect of over 55% in size
Chain of Aromatase (Homo sapiens) (P11511 whole entry, looked up): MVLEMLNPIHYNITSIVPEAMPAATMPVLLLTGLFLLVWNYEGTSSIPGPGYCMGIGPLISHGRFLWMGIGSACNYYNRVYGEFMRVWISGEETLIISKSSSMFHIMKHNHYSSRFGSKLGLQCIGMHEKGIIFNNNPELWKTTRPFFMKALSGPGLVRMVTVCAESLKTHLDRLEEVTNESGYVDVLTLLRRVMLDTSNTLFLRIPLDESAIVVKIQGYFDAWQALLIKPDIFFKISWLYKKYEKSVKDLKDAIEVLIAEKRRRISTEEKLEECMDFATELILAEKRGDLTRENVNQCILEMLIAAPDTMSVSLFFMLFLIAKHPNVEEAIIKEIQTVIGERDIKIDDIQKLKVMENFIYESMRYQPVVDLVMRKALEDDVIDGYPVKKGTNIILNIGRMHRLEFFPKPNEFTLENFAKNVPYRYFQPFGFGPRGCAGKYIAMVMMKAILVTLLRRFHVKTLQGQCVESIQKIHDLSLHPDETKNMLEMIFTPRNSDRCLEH

[16] = biological target: Androgen receptor (Homo sapiens) (UniProt P10275); assay: qHTS assay to identify small molecule agonists of the androgen receptor (AR) signaling pathway using the MDA cell line (AID 743040; also: nearly all actives have a fitted effect of over 20% in size)
Chain of Androgen receptor (Homo sapiens) (P10275 whole entry, looked up): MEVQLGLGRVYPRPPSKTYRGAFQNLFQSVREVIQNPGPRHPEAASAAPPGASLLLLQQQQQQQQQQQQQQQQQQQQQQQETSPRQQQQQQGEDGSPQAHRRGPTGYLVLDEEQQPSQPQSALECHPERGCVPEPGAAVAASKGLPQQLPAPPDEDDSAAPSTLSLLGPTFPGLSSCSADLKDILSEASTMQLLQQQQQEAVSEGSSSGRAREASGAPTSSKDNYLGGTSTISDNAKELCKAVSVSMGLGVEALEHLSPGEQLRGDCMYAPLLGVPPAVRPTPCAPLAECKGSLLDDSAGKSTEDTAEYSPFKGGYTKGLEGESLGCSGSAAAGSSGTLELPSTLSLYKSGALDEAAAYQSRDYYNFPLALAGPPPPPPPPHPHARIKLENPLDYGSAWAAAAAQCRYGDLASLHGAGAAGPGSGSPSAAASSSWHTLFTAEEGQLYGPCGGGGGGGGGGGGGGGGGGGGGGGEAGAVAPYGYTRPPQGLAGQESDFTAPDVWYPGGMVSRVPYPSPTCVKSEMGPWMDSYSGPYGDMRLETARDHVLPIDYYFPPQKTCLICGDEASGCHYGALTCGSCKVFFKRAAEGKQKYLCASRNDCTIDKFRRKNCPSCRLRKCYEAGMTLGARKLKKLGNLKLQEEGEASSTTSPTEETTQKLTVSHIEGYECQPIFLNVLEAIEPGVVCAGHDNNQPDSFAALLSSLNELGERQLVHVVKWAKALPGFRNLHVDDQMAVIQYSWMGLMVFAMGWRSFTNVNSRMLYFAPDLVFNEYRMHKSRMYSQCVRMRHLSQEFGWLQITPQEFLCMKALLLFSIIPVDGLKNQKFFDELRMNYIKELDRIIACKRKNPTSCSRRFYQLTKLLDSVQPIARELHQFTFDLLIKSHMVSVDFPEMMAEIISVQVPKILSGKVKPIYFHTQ
How it was run: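 MDA-kb2 breast carcinoma cells carrying MMTV-luciferase (responsive to AR and GR), plated 5 h then treated 16 h with compounds at 37C, 0% CO2. Read-out was ONE-Glo luminescence after 30 min at room temperature.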

[17] = biological target: Androgen receptor (Homo sapiens) (UniProt P10275); assay: qHTS assay to identify small molecule antagonists of the androgen receptor (AR) signaling pathway using the MDA cell line (AID 743042; also: nearly all actives have a fitted effect of over 55% in size)
How it was run: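 MDA-kb2 breast carcinoma cells carrying MMTV-luciferase (AR/GR responsive) were co-treated with compounds and the agonist R1881 for 16 h at 37C. Inhibition read as ONE-Glo luminescence; CellTiter-Fluor fluorescence measured in parallel for cytotoxicity.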

[18] = biological target: Androgen receptor (Homo sapiens) (UniProt P10275); assay: qHTS assay to identify small molecule antagonists of the androgen receptor (AR) signaling pathway (AID 743035; active = well fitted inhibition curve with a large enough effect in the signal ratio in the repeat runs, not every such curve was filed as active; the % refers to the signal ratio)
How it was run: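 HEK293 cells stably carrying a UAS-driven beta-lactamase reporter (AR-UAS-bla GripTite) were plated for 4 h at 37C, then given compound and the agonist R1881 and incubated 16 h. Reporter activity was read by LiveBLAzer B/G FRET fluorescence after 2 h at room temperature.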

[19] = biological target: Androgen receptor (Homo sapiens) (UniProt P10275); assay: qHTS assay to identify small molecule agonists of the androgen receptor (AR) signaling pathway (AID 743036; active = well fitted activation curve with a large enough effect in the signal ratio in the repeat runs, with a control signal flat, not every such curve was filed as active; the % refers to the signal ratio)
How it was run: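 Reporter line: GeneBLAzer AR-UAS-bla-GripTite (HEK293). Steps: plate cells, 4 h rest, add compounds, 16 h at 37C, add LiveBLAzer B/G substrate, 2 h at RT, read fluorescence.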

SMILES | outcome [1] | Potency [2] | Potency [3] | Potency [4] | outcome [5] | Potency [6] | Potency [7] | Potency [8] | outcome [9] | Potency [10] | Potency [11] | Potency [12] | Potency [13] | Potency [14] | outcome [15] | outcome (Aromatase (Homo sapiens)) | Potency [16] | outcome [17] | Potency [18] | outcome [19]
CN(C)C(=O)Oc1cccc([N+](C)(C)C)c1 | inactive | inactive | inactive | inactive | inactive | inactive | inactive | inactive | inactive | inactive | inactive | inactive | inactive | inactive | inactive | inactive |  |  |  | 
CC(=O)O[C@@]12CO[C@@H]1C[C@H](O)[C@@]1(C)C(=O)[C@H](O)C3=C(C)[C@@H](OC(=O)[C@H](O)[C@@H](NC(=O)OC(C)(C)C)c4ccccc4)C[C@@](O)([C@@H](OC(=O)c4ccccc4)[C@H]21)C3(C)C | inactive | 0.0017 µM (active) | 1.7 nM (active) and 1.9 nM (active) | 0.0027 µM (active) | inactive | inactive | 29.8 nM (active) and 106 nM (active) | 0.0298 µM (active) | inactive |  |  | inactive | inactive | 59.6 nM (active) and inactive | inactive | inactive | inactive | inactive |  | 
CC1=CC(=O)[C@H]2C[C@@H]1C2(C)C | inactive | inactive | inactive | inactive | inactive | inactive | inactive | inactive | inactive | inactive | inactive | inactive | inactive |  | inactive | inactive |  |  |  | 
CCCOC(=O)CC | inactive | inactive | inactive | inactive | inactive |  | inactive | inactive | inactive |  | inactive | inactive | inactive | inactive | inactive | inactive | inactive | inactive | inactive | inactive
CC(C)C1CCC(O)CC1 (stereo unspecified) | inactive | inactive | inactive | inactive | inactive | inactive | inactive | inactive | inactive |  | inactive |  |  |  | inactive | inactive | inactive | inactive | inactive | inactive
Nc1ccn([C@@H]2O[C@H](CO)[C@@H](O)C2(F)F)c(=O)n1 | inactive | 0.015 µM (active) | 18.8 nM (active) | 0.0188 µM (active) | inactive | inactive | 168 nM (active) | 0.0422 µM (active) | inactive | 4.77 µM [inhibitor] (active) |  | inactive | inactive |  | inactive | inactive |  |  |  | 
CC[N+](CC)(CC)CCOc1cccc(OCC[N+](CC)(CC)CC)c1OCC[N+](CC)(CC)CC | inactive | inactive | inactive | inactive | inactive | inactive | inactive | inactive | inactive |  | inactive |  |  |  | inactive | inactive | inactive | inactive | inactive | 
CC1(C)OC[C@@H](COC(=O)CCc2ccc(OC[C@@H](O)CNCCNC(=O)N3CCOCC3)cc2)O1 | inactive | inactive | inactive | inactive | inactive | inactive | inactive | inactive | inactive | inactive | inactive | inactive | inactive | inactive | inactive | inactive | inactive | inactive | inactive | inactive
CCCCOCCOC(=O)COc1cc(Cl)c(Cl)cc1Cl | inactive | inactive | inactive | inactive | inactive | inactive | inactive | inactive | inactive | inactive | inactive | inactive | inactive | inactive | inactive | inactive | inactive | inactive | inactive | inactive
CCN[C@H]1C[C@H](C)S(=O)(=O)c2sc(S(N)(=O)=O)cc21 | inactive | inactive | inactive | inactive | inactive | inactive | inactive | inactive | inactive |  | inactive | inactive | inactive | inactive | inactive | inactive |  |  |  | 
CC(C)CCCO | inactive | inactive | inactive | inactive | inactive | inactive | inactive | inactive | inactive | inactive | inactive | inactive | inactive | inactive | inactive | inactive |  |  |  | 
[K+] | inactive | inactive | inactive | inactive | inactive | inactive | inactive | inactive | inactive | inactive | inactive | inactive | inactive | inactive | inactive | inactive |  |  |  | 
O=C(CO)[C@@H](O)[C@H](O)[C@H](O)CO | inactive | inactive | inactive | inactive | inactive | inactive | inactive | inactive | inactive | inactive | inactive | inactive | inactive | inactive | inactive | inactive |  |  |  | 
[O-][n+]1cccc(CO)c1 | inactive | inactive | inactive | inactive | inactive | inactive | inactive | inactive | inactive | inactive | inactive | inactive |  |  | inactive | inactive |  |  |  | 
CC(=O)NC(=O)c1ccccc1O | inactive | inactive | inactive | inactive | inactive | inactive | inactive | inactive | inactive | inactive | inactive | inactive | inactive |  | inactive | inactive |  |  |  | 
CC(=O)N[C@H]1[C@H]([C@H](O)[C@H](O)CO)OC(C(=O)O)=C[C@@H]1N=C(N)N | inactive | inactive | inactive | inactive | inactive | inactive | inactive | inactive | inactive | inactive |  | inactive | inactive | inactive | inactive | inactive | inactive | inactive | inactive | inactive

— PubChem BioAssay (Tox21)
